Laboratory results published in the supplement of paper PMC7156485.

tested on: TDF; test: H1.0 immunofluorescence intensity relative to DMSO (% of DMSO); higher = stronger H1.0 induction, active = 120 or more; conditions: concentration: 10 µM; 24 h
In short: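 Six fields per well were imaged at ×10 after the cells were fixed in 3.7% formaldehyde and stained with a rabbit anti-H1.0 antibody, an AlexaFluor 647 secondary and DAPI. The HCC1569 and TDF cells had been plated at 800 per well in 384-well plates (RPMI, 10% FBS) and treated in triplicate with compounds at 10 µM for 24 h at 37 °C. The values are the median of replicates of H1.0 nuclear intensity or cell number, as percent of the plate control. Smoothing for positional effects was applied to HCC1569 data.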
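Note: TDF is a line of transformed human dermal fibroblasts of mesenchymal origin.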

| Compound | H1.0 immunofluorescence intensity |
| --- | --- |
| CC1(C(=O)O)CCCC2(C)c3cc(O)ccc3CCC12 (centres undefined) [Podocarpic acid] | 101 (inactive) |
| CC(=O)C1=C(O)C2C3c4c[nH]c5cccc(c45)CC3C(C)(C)N2C1=O (centres undefined) [Cyclopiazonic acid] | 100 (inactive) |
| O=c1[nH]c2ccccc2n1C1CCN(CCCC(c2ccc(F)cc2)c2ccc(F)cc2)CC1 [Pimozide] | 107 (inactive) |
| CCCC[N+]1(C)C2CC(OC(=O)C(CO)c3ccccc3)CC1C1OC12.[Br-] (single isomer, unassigned; (-)) [(-)-Scopolamine,n-Butyl-, bromide] | 96 (inactive) |
| CC(=O)NCCc1c[nH]c2ccccc12 [N-Acetyltryptamine] | 104 (inactive) |
| C[N+]1(C)C2CCC1CC(OC(=O)C(CO)c1ccccc1)C2.O=[N+]([O-])[O-] (centres undefined) [Atropine methyl nitrate] | 94.9 (inactive) |
| Cl.c1ccc2c(c1)OCC(C1=NCCN1)O2 (centres undefined) [Idazoxan hydrochloride] | 99.6 (inactive) |
| C#C[C@]1(O)CC[C@H]2[C@@H]3CC[C@H]4Cc5nc6nc7ccccc7n6cc5C[C@]4(C)[C@H]3CC[C@@]21C | 99 (inactive) |
| COc1ccc(C(=O)c2c(C)n(CCN3CCOCC3)c3ccccc23)cc1 [Pravadoline] | 98.4 (inactive) |
| CS(=O)(=O)O.S=C=Nc1cccc(C2(N3CCCCC3)CCCCC2)c1 [Metaphit methanesulfonate] | 83.4 (inactive) |
| O=c1[nH]c2ccccc2n1C1CCN(Cc2ccc(-c3nc4cc5[nH]cnc5cc4nc3-c3ccccc3)cc2)CC1 [Akt Inhibitor VIII, Isozyme-Selective, Akti-1/2] | 105 (inactive) |
| CCCCCC(C=CC=CCC=CCC=CCCCC(=O)O)OO (centres undefined) | 96.4 (inactive) |
| C[C@]12CC[C@@H](O)C[C@@H]1CC[C@@H]1[C@@H]2CC[C@]2(C)[C@@H](O)CC[C@@H]12 [5alpha-Androstane-3alpha,17beta-diol] | 97.3 (inactive) |
| CCN(C)C(=O)Oc1cccc(C(C)N(C)C)c1 (centres undefined) [Rivastigmine] | 90 (inactive) |
| CCCN1CCCC(c2cccc(O)c2)C1.Cl (stereo not drawn) [S(-)-3PPP hydrochloride] | 94.8 (inactive) |
| CC(=O)[C@H]1CC[C@H]2[C@@H]3CC[C@H]4C[C@](C)(O)CC[C@]4(C)[C@H]3CC[C@]12C [(3alpha,5alpha)-3-hydroxy-3-methylpregnan-20-one] | 101 (inactive) |
| O=P1(N(CCCl)CCCl)NCCCO1 (centres undefined) [Cyclophosphamide] | 101 (inactive) |
| CC(=O)OC1C(=O)C2(C)C(O)CC3OCC3(OC(C)=O)C2C(OC(=O)c2ccccc2)C2(O)CC(O)C(C)=C1C2(C)C (centres undefined) [Baccatin III] | 111 (inactive) |
| CN(c1nc2ccccc2s1)C1CCN(CC(O)COc2ccc(F)c(F)c2)CC1.Cl.Cl (centres undefined) | 99 (inactive) |
| CC(N)C(O)c1ccc(O)c(O)c1 (single isomer, unassigned; (-)) [(-)-alpha-Methylnorepinephrine] | 85.9 (inactive) |

| Compound | H1.0 immunofluorescence intensity |
| --- | --- |
| CCCCCCC(=O)CCCCCCC=CCC(O)C(O)C(N)(CO)C(=O)O (centres undefined) [Myriocin] | 99.4 (inactive) |
| C[N+]1([O-])C2CCC1CC(OC(=O)C(CO)c1ccccc1)C2.Cl (centres undefined) | 92.4 (inactive) |
| CNC(=O)OCC[N+](C)(C)C.[Cl-] [Methylcarbamylcholine chloride] | 99.2 (inactive) |
| Cc1sc2ccccc2c1CC1=NCCN1.O=C(O)C(=O)O [Benazoline oxalate] | 92 (inactive) |
| CCCCCC1OC1CC=CCCCCCCCC(=O)O (centres undefined) [Leukotoxin B (12,13-EODE)] | 96.8 (inactive) |
| NC(CCCCCP(=O)(O)O)C(=O)O (stereo not drawn) [D(-)-2-Amino-7-phosphonoheptanoic acid] | 97.7 (inactive) |
| CC12CCC3C(CCC4=CC(=O)CCC43C)C1CCC2=O (centres undefined) [4-Androstene-3,17-dione] | 101 (inactive) |
| C[N+](C)(C)CCCCCCCCCC[N+](C)(C)C [Decamethonium] | 91 (inactive) |
| CC1OC1P(=O)([O-])[O-].[Na+].[Na+] (centres undefined) [Phosphomycin disodium] | 101 (inactive) |
| Br.CCCN(CCC)C1CCc2ccc(O)cc2C1 (stereo not drawn) [R-(+)-7-Hydroxy-DPAT hydrobromide] | 103 (inactive) |
| CS(=O)(=O)O.Cc1c(C(=O)c2cccc3ccccc23)c2cccc3c2n1C(CN1CCOCC1)CO3 (stereo not drawn) [( R)-(+)-WIN 55,212-2 mesylate] | 131 (active) |
| CN(C)C(=O)Oc1ccc[n+](C)c1.[Br-] [Pyridostigmine bromide] | 96.8 (inactive) |
| CC12CCC(O)CC1CCC1C2CCC2(C)C(C(=O)CO)CCC12 (stereo not drawn) [3-alpha,21-Dihydroxy-5-alpha-pregnan-20-one] | 98.8 (inactive) |
| Clc1cnc(Oc2ccc(Oc3ncc(Cl)cc3Cl)cc2)c(Cl)c1 | 97.1 (inactive) |
| O=P([O-])(O)C(Cl)(Cl)P(=O)([O-])O.[Na+].[Na+] [Clodronic acid] | 93.4 (inactive) |
| CN(C)CCc1ccc(O)cc1.CN(C)CCc1ccc(O)cc1.O=S(=O)(O)O [Hordenine sulfate] | 104 (inactive) |
| CCC1(O)C(=O)OCc2c1cc1n(c2=O)Cc2cc3ccccc3nc2-1 [(S)-(+)-Camptothecin] | 126 (active) |
| N#CC(C#N)=Cc1cc(O)c(O)c(O)c1 [Tyrphostin 25] | 102 (inactive) |
| Cl.Oc1ccc2c3c1OC1c4[nH]c5ccccc5c4CC4(O)C(C2)N(CC2CC2)CCC314 (centres undefined) [Naltrindole hydrochloride] | 96.4 (inactive) |
